“And” between values parts separate entries of the source, which are not always exact repeats. Equal entries are not always repeated.
Experiments:
[1] = molecular target: Tyrosine-protein kinase CSK (Homo sapiens) (UniProt P41240); details: at 1 µM;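 note: each value is an averaged inhibition reading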
[2] = molecular target: T1, Discoidin domain-containing receptor 2 (Homo sapiens) (UniProt Q16832); details: at 0.1 µM
T1 sequence (whole entry): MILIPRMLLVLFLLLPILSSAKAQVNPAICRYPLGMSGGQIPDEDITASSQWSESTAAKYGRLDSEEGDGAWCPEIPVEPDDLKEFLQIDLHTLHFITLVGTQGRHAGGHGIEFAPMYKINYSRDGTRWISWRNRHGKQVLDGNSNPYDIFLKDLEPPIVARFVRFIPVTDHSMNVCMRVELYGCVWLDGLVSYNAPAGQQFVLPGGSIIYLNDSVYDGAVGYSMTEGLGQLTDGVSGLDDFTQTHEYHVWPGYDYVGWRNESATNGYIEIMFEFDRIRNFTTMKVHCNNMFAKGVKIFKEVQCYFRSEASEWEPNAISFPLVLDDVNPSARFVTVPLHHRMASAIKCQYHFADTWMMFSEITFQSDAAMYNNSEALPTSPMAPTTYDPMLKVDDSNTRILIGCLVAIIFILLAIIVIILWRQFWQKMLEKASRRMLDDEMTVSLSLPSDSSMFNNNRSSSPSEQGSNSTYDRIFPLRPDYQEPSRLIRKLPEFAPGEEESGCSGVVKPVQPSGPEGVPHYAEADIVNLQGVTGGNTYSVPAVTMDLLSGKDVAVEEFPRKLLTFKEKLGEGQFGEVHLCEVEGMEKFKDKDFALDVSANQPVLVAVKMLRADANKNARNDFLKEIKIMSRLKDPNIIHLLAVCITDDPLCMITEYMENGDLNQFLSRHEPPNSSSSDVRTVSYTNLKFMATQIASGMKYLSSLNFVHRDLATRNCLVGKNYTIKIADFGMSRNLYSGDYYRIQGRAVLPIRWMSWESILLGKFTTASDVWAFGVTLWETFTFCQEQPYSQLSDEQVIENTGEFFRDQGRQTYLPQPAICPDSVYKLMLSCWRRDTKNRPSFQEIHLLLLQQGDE

[3] = molecular target: T1, Discoidin domain-containing receptor 2 (Homo sapiens); details: at 1 µM
[4] = molecular target: Epidermal growth factor receptor (Homo sapiens) (UniProt P00533); details: at 0.1 µM
Sequence of Epidermal growth factor receptor (Homo sapiens) (P00533 whole entry): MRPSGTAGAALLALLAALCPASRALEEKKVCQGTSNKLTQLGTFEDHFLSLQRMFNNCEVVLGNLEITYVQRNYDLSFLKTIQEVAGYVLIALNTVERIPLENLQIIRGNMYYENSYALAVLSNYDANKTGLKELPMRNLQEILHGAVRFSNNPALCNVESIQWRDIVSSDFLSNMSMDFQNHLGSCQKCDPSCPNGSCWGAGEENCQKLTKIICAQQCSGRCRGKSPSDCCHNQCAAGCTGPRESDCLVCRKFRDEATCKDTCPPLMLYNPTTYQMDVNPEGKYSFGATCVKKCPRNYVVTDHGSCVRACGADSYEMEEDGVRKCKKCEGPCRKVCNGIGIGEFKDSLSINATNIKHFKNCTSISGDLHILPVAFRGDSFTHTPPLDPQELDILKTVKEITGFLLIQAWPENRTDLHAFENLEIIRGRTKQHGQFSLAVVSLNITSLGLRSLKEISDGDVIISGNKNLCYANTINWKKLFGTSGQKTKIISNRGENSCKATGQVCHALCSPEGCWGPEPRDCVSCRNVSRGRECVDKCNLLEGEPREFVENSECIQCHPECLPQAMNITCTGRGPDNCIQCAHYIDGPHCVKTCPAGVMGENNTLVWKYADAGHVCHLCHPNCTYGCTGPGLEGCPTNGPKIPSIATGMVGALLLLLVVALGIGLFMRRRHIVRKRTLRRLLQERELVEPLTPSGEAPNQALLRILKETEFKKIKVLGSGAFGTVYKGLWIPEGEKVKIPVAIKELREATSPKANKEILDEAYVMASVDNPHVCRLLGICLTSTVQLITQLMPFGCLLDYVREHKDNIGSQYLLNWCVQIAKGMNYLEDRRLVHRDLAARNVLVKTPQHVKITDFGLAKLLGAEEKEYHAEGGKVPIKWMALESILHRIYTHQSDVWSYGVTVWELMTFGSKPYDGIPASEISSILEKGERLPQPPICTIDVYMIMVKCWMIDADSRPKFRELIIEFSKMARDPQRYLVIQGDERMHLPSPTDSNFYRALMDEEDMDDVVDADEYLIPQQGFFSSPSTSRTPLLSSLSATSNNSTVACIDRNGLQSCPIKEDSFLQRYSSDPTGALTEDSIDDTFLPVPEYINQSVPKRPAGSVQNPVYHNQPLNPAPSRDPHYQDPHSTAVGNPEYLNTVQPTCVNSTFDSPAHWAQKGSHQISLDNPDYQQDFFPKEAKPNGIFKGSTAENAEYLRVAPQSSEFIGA

[5] = molecular target: Epidermal growth factor receptor (Homo sapiens) (UniProt P00533); details: at 1 µM
[6] = system: Epidermal growth factor receptor (Homo sapiens), P00533 [L858R]; details: at 0.1 µM
[7] = system: Epidermal growth factor receptor (Homo sapiens), P00533 [L858R]; details: at 1 µM
[8] = system: Epidermal growth factor receptor (Homo sapiens), P00533 [L861Q]; details: at 0.1 µM
[9] = system: Epidermal growth factor receptor (Homo sapiens), P00533 [L861Q]; details: at 1 µM
[10] = system: Epidermal growth factor receptor (Homo sapiens), P00533 [T790M]; details: at 0.1 µM
[11] = system: Epidermal growth factor receptor (Homo sapiens), P00533 [T790M]; details: at 1 µM
[12] = system: Epidermal growth factor receptor (Homo sapiens), P00533 [L858R,T790M]; details: at 0.1 µM
Sequence of Epidermal growth factor receptor (Homo sapiens), P00533 [L858R,T790M] (P00533 whole entry T790M/L858R, looked up): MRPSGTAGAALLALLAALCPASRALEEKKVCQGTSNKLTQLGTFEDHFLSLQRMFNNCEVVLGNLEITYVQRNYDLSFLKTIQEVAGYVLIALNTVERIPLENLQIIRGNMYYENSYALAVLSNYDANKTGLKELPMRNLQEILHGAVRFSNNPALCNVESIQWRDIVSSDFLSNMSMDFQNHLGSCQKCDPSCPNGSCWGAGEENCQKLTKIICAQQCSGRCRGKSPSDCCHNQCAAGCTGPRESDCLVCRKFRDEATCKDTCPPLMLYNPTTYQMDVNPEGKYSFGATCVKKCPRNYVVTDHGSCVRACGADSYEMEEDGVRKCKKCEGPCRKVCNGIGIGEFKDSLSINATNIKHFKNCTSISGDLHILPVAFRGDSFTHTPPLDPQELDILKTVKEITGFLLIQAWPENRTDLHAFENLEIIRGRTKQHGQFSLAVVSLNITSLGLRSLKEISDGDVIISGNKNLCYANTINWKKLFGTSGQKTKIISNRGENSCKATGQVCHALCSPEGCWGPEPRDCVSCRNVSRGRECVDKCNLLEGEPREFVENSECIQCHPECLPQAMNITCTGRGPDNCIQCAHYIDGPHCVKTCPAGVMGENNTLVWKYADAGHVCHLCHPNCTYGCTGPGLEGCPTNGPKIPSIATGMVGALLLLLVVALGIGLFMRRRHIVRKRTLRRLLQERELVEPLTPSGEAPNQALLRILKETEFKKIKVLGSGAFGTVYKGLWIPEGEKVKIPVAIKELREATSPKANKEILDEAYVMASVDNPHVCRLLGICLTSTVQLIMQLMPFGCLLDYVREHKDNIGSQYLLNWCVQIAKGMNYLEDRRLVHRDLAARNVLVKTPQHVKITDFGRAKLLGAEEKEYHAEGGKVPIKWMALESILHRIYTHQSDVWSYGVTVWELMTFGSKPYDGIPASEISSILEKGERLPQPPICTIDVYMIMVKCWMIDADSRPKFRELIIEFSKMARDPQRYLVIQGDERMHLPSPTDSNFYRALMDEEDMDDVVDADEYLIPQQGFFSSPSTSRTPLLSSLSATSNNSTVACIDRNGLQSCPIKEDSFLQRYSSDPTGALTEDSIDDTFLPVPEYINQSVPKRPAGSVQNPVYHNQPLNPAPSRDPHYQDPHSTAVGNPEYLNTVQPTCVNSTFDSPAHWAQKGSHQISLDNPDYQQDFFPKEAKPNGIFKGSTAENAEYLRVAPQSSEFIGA

[13] = system: Epidermal growth factor receptor (Homo sapiens), P00533 [L858R,T790M]; details: at 1 µM
[14] = molecular target: Ephrin type-A receptor 2 (Homo sapiens) (UniProt P29317); details: at 0.1 µM
Sequence of Ephrin type-A receptor 2 (Homo sapiens) (P29317 whole entry): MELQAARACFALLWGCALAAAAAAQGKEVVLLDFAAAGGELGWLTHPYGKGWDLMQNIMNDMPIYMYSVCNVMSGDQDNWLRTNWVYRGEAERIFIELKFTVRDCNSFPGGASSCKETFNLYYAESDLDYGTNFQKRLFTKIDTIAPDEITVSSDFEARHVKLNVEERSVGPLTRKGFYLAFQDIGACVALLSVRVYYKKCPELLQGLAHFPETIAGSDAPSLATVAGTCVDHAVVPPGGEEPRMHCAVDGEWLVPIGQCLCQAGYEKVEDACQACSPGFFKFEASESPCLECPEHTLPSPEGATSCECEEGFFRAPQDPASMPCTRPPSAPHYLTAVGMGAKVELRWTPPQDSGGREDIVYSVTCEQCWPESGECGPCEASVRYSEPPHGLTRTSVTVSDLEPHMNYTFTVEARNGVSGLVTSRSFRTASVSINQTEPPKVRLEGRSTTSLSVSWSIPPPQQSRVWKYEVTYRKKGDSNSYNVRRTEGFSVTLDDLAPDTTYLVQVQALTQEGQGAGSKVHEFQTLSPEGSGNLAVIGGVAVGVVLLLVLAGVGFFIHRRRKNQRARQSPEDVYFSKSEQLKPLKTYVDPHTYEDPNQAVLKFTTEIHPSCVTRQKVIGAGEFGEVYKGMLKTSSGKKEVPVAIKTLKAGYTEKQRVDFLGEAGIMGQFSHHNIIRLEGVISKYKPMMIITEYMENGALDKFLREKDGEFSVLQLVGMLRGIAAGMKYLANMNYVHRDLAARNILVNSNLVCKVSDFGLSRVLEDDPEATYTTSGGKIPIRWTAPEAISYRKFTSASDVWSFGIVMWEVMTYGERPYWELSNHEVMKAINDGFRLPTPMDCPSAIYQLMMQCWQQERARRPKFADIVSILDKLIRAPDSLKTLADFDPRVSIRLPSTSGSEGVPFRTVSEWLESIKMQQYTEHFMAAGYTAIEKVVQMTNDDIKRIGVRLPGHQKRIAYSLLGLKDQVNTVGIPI

[15] = molecular target: Ephrin type-A receptor 2 (Homo sapiens) (UniProt P29317); details: at 1 µM
[16] = molecular target: T2, Ephrin type-A receptor 3 (Homo sapiens) (UniProt P29320); details: at 0.1 µM
T2 sequence (whole entry): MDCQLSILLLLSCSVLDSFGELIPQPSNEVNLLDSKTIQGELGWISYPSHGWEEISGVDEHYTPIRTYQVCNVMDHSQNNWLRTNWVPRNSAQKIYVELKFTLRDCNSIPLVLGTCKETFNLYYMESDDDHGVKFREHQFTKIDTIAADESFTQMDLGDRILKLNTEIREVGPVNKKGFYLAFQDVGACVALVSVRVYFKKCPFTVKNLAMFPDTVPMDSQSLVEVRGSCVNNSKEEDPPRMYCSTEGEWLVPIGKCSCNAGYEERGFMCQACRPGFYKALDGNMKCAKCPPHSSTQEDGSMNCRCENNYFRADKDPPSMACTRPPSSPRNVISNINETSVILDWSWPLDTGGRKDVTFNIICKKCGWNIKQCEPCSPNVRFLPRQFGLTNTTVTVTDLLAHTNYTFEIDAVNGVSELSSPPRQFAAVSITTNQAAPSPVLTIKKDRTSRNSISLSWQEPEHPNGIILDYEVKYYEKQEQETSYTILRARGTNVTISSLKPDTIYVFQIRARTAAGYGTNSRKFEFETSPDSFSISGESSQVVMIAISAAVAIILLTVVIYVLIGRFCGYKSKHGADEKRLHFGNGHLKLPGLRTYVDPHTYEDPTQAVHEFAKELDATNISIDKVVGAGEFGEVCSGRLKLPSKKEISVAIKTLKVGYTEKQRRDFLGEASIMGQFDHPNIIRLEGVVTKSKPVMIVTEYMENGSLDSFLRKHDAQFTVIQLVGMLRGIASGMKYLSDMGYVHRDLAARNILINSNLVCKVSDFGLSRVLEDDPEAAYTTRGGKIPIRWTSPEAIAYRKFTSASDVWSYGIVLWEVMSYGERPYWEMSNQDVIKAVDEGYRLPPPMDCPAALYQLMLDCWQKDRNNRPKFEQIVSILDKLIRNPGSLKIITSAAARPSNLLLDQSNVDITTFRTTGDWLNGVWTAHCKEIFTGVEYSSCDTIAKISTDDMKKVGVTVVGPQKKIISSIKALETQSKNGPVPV

[17] = molecular target: T2, Ephrin type-A receptor 3 (Homo sapiens); details: at 1 µM
[18] = molecular target: Ephrin type-A receptor 4 (Homo sapiens) (UniProt P54764); details: at 0.1 µM
Sequence of Ephrin type-A receptor 4 (Homo sapiens) (P54764 whole entry): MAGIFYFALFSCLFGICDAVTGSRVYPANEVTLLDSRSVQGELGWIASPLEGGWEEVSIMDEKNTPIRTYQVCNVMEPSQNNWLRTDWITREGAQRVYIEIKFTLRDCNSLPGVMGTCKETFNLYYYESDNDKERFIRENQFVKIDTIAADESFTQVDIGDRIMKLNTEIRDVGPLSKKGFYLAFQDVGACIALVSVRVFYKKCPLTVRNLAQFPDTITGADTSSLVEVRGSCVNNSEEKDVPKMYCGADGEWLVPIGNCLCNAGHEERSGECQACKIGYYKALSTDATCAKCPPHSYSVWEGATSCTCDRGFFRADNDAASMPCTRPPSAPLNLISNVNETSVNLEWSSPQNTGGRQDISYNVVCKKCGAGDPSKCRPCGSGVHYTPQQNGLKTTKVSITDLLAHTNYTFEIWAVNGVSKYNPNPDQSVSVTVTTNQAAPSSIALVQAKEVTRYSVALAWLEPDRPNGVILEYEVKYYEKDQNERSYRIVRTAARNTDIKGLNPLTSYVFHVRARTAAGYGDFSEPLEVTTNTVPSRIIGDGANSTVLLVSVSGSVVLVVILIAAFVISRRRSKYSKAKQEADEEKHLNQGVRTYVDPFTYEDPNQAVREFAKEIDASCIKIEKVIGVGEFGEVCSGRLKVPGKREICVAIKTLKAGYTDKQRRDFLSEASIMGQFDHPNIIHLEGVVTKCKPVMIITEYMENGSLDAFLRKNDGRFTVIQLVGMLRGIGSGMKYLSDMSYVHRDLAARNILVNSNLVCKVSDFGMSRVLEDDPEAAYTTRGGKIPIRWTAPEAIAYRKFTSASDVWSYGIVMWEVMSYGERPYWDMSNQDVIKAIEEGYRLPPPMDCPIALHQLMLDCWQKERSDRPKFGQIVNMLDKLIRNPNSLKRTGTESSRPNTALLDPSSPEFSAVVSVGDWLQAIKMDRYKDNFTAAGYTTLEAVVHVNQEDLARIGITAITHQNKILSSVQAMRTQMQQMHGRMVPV

[19] = molecular target: Ephrin type-A receptor 4 (Homo sapiens) (UniProt P54764); details: at 1 µM
[20] = molecular target: T3, Ephrin type-B receptor 2 (Homo sapiens) (UniProt P29323); details: at 0.1 µM;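 note: reported as mean inhibition of EPHB2, from the GSK PKIS dataset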
T3 sequence (whole entry): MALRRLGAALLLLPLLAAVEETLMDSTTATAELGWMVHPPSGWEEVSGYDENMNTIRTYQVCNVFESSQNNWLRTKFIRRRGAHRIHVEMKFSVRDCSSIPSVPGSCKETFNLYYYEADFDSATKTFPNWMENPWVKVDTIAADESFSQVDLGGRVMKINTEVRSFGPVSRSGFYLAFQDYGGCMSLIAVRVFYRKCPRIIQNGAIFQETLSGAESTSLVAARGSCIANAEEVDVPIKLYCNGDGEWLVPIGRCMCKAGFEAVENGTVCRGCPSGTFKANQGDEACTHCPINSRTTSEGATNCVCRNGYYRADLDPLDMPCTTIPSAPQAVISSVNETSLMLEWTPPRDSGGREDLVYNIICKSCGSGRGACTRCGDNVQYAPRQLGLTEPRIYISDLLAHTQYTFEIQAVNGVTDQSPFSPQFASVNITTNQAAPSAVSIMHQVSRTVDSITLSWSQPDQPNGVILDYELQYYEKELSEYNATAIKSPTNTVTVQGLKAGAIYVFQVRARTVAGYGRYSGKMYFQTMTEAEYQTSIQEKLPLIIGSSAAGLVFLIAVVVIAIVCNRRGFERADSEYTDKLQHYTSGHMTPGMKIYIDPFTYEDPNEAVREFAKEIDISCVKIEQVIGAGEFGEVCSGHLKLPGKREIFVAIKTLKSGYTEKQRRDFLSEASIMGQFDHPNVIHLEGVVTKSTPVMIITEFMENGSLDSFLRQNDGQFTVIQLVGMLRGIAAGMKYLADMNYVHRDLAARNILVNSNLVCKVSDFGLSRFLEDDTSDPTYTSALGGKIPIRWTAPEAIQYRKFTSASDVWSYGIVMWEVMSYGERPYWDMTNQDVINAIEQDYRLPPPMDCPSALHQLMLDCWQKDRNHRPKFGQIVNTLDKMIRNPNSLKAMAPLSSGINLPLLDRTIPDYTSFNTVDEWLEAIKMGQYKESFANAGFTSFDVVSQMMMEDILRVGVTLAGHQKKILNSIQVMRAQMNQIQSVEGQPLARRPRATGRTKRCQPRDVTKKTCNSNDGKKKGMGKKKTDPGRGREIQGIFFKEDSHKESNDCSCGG

Sequence of Tyrosine-protein kinase CSK (Homo sapiens) (P41240 2-450 limits assumed): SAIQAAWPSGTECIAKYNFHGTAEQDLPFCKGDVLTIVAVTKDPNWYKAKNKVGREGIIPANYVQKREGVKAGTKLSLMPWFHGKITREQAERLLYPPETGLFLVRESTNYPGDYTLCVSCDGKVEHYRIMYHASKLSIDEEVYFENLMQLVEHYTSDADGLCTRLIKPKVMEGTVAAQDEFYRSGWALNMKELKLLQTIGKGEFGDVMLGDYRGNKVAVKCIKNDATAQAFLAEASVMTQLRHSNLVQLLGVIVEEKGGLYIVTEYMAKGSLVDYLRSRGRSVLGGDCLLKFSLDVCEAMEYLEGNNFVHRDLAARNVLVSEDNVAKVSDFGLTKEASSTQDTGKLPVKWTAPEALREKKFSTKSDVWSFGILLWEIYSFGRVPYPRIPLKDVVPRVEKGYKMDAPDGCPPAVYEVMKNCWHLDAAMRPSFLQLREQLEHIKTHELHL

| SMILES | inhibition [1] | inhibition [2] | inhibition [3] | inhibition [4] | inhibition [5] | inhibition [6] | inhibition [7] | inhibition [8] | inhibition [9] | inhibition [10] | inhibition [11] | inhibition [12] | inhibition [13] | inhibition [14] | inhibition [15] | inhibition [16] [%] | inhibition [17] | inhibition [18] [%] | inhibition [19] | inhibition [20] |
| --- | --- | --- | --- | --- | --- | --- | --- | --- | --- | --- | --- | --- | --- | --- | --- | --- | --- | --- | --- | --- |
| c1cnn2ncc(-c3ccnc(NCCCN4CCOCC4)n3)c2c1 | 1.9% | 2.03% | 1.44% | -0.42% | 0.23% | 3.41% | 1.28% | 1.28% | 0.79% | 0.73% | 1.66% | -1.49% | 0.81% | -0.74% | -1.53% | 2.9 | 6.16% | 10 | 5.87% | 6.81% |
| COc1ccc(Nc2ncc(-c3ccccc3)o2)cc1OC | -1.08% | -0.12% | 5.66% | 1.83% | 5.16% | -1.38% | 2.96% | -1.19% | 0.83% | 0.72% | -1.98% | -0.33% | -0.29% | 0.89% | 2.73% | -1.2 | 1.63% | 2.72 | 1.61% | -1.69% |
| CS(=O)(=O)CCNCc1ccoc1-c1ccc2ncnc(Nc3ccc(OCc4ccccc4)cc3)c2c1 | 4.64% | 5.97% | 7.08% | 66.8% | 86.2% | 14.5% | 51.2% | 25.4% | 42.1% | 0.03% | 4.58% | -0.19% | -0.52% | -2.48% | -2.19% | 0.44 | 2.32% | 4.33 | 6.25% | 4.8% |
| N#Cc1cccc(Nc2ncc(-c3ccccc3)o2)c1 | 5.14% | 2.3% | 2.59% | -0.19% | 2.05% | 2.09% | 2.9% | 3.59% | 2.98% | 1.65% | 3.24% | 0.29% | 3.37% | 1.14% | 0.54% | 2.39 | 1.84% | 6.35 | 8.39% | 2.84% |
| Nc1ncnc2occ(-c3ccc(NC(=O)Nc4cc(C(F)(F)F)ccc4F)cc3)c12 | 41% and 18.6% | 46.1% and 33.6% | 80% and 79.7% | 1.05% and 12.5% | 5.41% and 15.6% | 2.23% and 3.14% | 1.42% and 3.22% | 3.11% and 1.25% | 1.69% and 1.44% | 1.74% and 0.3% | -0.24% and 0.54% | 0.74% and 1.93% | 0.23% and -1.52% | 22.4% and 1.32% | 80.5% and 57% |  | 43.8% and 25.2% |  | 77.2% and 77.9% | 55.4% and 55.7% |
| CC1=C(C(=O)Nc2ccc3[nH]nc(C)c3c2)C(c2ccc(C(F)(F)F)cc2)CC(=O)N1 (stereo not drawn) | 5.65% | 3.33% | 1.65% | 2.76% | 5.52% | 4.19% | 1.96% | 1.79% | 1.92% | 2.05% | -0.09% | 3.65% | -0.97% | 2.9% | 2.18% | 2.71 | 2.28% | 5.51 | 5.67% | 5.5% |
| Fc1ccc(Nc2nccc(-c3c(-c4ccc(C(F)(F)F)cc4)nn4ncccc34)n2)cc1F | 0.02% | 0.84% | 1.01% | -6.64% | 2.88% | 4.49% | 2.96% | 2.39% | -0.05% | 2.44% | 0.77% | -1.9% | 0.06% | 2.87% | 0.53% | 2.83 | 3.84% | 5.7 | 1.99% | 8.38% |
| O=C1Nc2ccccc2/C1=C1\CCc2cc(O)ccc21 | 4.47% | 2.06% | 3.76% | 0.24% | 1.05% | 1.94% | 2.87% | 2.16% | -0.57% | 1.76% | 2.73% | 1.8% | 4.76% | 2.66% | 2% | 6.06 | 4.39% | 7.97 | 3.3% | 3.53% |
| COc1ccccc1-c1cc(/C=C2\C(=O)Nc3ncc(Br)cc32)cc(Br)c1O | 3.65% | 2.75% | 10.6% | -0.76% | 2.08% | -0.74% | 0.61% | 2.99% | 4.29% | 1.88% | 1.53% | 1.24% | 4.48% | 1.75% | 3.18% | 4.45 | 5.49% | 9.58 | 6.4% | 6.05% |

Source: ChEMBL document CHEMBL1961873, “Compounds: GSK PKIS; Assays: Nanosyn kinase panel” (2012)
